p53 reactivation = qHTS assay for re-activators of p53 using a Luc reporter. H1299 p53-A138V BP100-luciferase reporter, luminescence, 24 h. Potency, µM (titrated, usually from 92.2 µM), without a hit: at the highest dose activity change, positive = activation, hits mostly activators. 320,000 tested, 0.063% active. AID 504706, 2011; note: % of control where 0% means no effect; nearly all actives have a fitted effect of over 45% in size
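H1299 (p53-null), stable ts p53-A138V + BP100-Luc; 1000 cells/well, Opti-MEM/10% FBS; cpd 4 pt, 1:5; 24 h, 37 deg C, 5% CO2; detection reagent 10 min RT; luminescence.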
SMN2 splice up = qHTS Assay for Enhancers of SMN2 Splice Variant Expression. HEK293 SMN2-luciferase splicing reporter, luminescence, 30-36 h. 210,000 tested, 2.8% active. Potency, µM (top dose mostly 46.1 µM), for the others: at the top dose activity change, positive = activation, hits mostly activators. AID 1458, 2008; note: % of control where 0% means no effect; nearly all actives have a fitted effect of over 55% in size
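qHTS luciferase splicing reporter: luminescence rises when SMN2 exon 7 is included in transfected HEK293 cells. Compound exposure lasted 30-36 h at 37C, with 4.5 mM final sodium butyrate as control, followed by a ONE-Glo read.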
NPC1 prom act = qHTS Assay for NPC1 Promoter Activators; Potency, µM (top dose mostly 9.22 µM), for inactives: top-dose activation, hits mostly activators; AID 485313, 2010; 320,000 tested, 2.4% active; Huh7 NPC1 promoter luciferase reporter, 24 h; note: % of control where 0% means no effect; nearly all actives have a fitted effect of over 60% in size
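Luminescence read-out of NPC1 promoter-driven luciferase in stably transfected Huh7 cells; compounds delivered in DMSO and left 24 h at 37C, 5% CO2, qHTS titration format.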
FLuc modulator = qHTS profiling assay for firefly luciferase inhibitor/activator using purifed enzyme and Km concentrations of substrates (counterscreen for miR-21 project); 360,000 tested, 6.9% active; Luciferin 4-monooxygenase (Photinus pyralis), P08659; purified FLuc, Km substrates, luminescence inhibition; Potency, µM (doses to about 57.5 µM), for inactives: at the highest dose activity change, negative = inhibition, most hits filed as inhibitors;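 note: plate controls were vehicle for no effect and reference inhibitor for full effect; nearly all actives have a fitted effect of over 55% in size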
Target sequence (P08659 whole entry, looked up): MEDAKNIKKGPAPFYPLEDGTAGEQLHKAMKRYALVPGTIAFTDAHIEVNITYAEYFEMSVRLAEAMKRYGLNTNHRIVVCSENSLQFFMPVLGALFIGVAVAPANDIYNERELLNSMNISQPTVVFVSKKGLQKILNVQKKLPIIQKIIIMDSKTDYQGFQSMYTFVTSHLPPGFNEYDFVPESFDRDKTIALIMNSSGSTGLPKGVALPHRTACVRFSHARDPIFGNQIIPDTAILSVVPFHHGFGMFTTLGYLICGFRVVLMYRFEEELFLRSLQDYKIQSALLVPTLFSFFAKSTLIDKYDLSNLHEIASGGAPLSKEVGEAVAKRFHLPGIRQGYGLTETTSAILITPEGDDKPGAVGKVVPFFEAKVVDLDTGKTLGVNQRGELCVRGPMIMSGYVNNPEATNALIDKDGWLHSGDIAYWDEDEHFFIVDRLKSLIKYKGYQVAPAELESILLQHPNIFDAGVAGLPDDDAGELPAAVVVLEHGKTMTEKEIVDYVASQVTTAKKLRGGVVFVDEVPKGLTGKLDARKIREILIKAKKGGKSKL
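Purified P. pyralis luciferase, 10 nM final, with Km-level 10 uM D-luciferin and 10 uM ATP in 50 mM Tris acetate pH 7.5, 10 mM Mg acetate, 0.01% Tween-20, 0.05% BSA; 6-point qHTS titration about 60 µM downward; luminescence read.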
ELG1 genotox = qHTS screen for small molecules that induce genotoxicity in human embryonic kidney (HEK293T) cells expressing luciferase-tagged ELG1; Potency, µM (top dose mostly 46 µM), for inactives: at the top dose activity change, positive = activation, hits mostly activators; 330,000 tested, 1.3% active; AID 504466, 2011; HEK293T ELG1-luciferase reporter, luminescence, 16 h; note: % of control where 0% means no effect; nearly all actives have a fitted effect of over 60% in size
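Genotoxicity was scored as increased ELG1-luciferase reporter signal, measured by ONE-Glo luminescence (30 min, room temperature). Compound or vehicle exposure of the HEK293T reporter cells lasted 16 hr at 37°C.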
Rab9 prom act = qHTS Assay for Rab9 Promoter Activators; Huh7 Rab9 promoter-luciferase reporter, luminescence, 24 h; Potency, µM (doses to about 9.22 µM), for inactives: top-dose activation, negative = inhibition, usual class: activators; 320,000 tested, 2.8% active; note: % of control where 0% means no effect; nearly all actives have a fitted effect of over 60% in size
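Huh7 cells stably carrying Rab9 promoter–luciferase reporter, plated 1500 cells/well, compound added after 2 h and incubated 24 h at 37 °C; luciferase luminescence then read after 10 min with detection reagent.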
Numbers without * were called inactive; ? = inconclusive; · = not tested or not shown. An excerpt weighted towards active compounds, which were near 7.3% of everything screened. Calls come from the whole dose curve; as a rule, active = well fitted curve in the direction sought with a large enough effect; inconclusive = small, poorly fitted or top-dose-only effect, or another doubt; inactive = no such curve, though single readings can be large; an effect the other way counts as inactive or inconclusive. Potency is the fitted concentration of half-maximal effect.

SMILES	p53 reactivation	SMN2 splice up	NPC1 prom act	FLuc modulator	ELG1 genotox	Rab9 prom act
Cc1cc(NS(=O)(=O)c2ccc(NC(=O)c3ccc([N+](=O)[O-])s3)cc2)nc(C)n1	-21%	·	·	·	-4%	·
O=C(/C=C/c1ccc2c(c1)OCO2)c1ccccc1	·	1%	·	·	·	·
O=C(Nc1cccc(-c2cn3cccnc3n2)c1)Nc1ccccc1F	-2%	-8%	-4%	13µM*	-12%	?
CN(C)C(=O)c1cc(C(=O)c2ccccc2Cl)c[nH]1	8%	13%	12%	?	13%	18%
C=CCc1cccc(/C=N/NC(=O)c2ccc3nc[nH]c3c2)c1O	?	·	-42%	17µM*	?	-49%
CC/C(C)=N\Nc1nc(-c2cc3cc(OC)ccc3oc2=O)cs1	11%	·	?	17µM*	17%	?
O=c1c2ccccc2nc2ccc(N3CCOCC3)nn12	3%	?	?	17µM*	?	?
CCS(=O)(=O)c1ccc(-c2cccc(NC(=O)COc3ccccc3)c2)nn1	9%	·	0%	1%	6%	0%
COc1cccc(CNC(=O)C2CCN(C(=O)N3CCOc4ccc(Cl)cc43)CC2)c1OC	·	·	·	-10%	·	·
O=C(CCS(=O)(=O)c1ccccc1)Nc1nc2cc3c(cc2s1)OCCO3	-2%	·	18%	7.6µM*	?	19%
COC(=O)c1cc(NC(=O)/C=C/c2ccccc2)ccc1O	2%	·	?	11µM*	7%	?
CCC(=O)c1ccc(N2CCN(S(=O)(=O)c3ccccc3)CC2)c(F)c1	0%	·	-9%	3%	-7%	-17%
CCOc1ccc(N=C2NN=C(c3cc(C)n(CC4CCCO4)c3C)CS2)cc1 (centres undefined)	13%	27%	27%	13µM*	7%	?
COc1ccc(-c2nnc(N(C)C(=O)c3cccnc3)s2)cc1	?	16%	?	13µM*	?	?
CC(=O)Nc1cccc(NC(=O)c2ccc3[nH]c(C)c(C)c3c2)c1	13%	·	1%	11µM*	8%	27%
C=CCOc1ccccc1CN1CCC(Oc2cc(C(=O)NC3CC3)ccc2OC)CC1	4%	·	-4%	0%	-5%	-5%
COc1ccc(C2=NCN(c3ccc(C)cc3)C(=S)N2)cc1	11%	?	?	12µM*	16µM*	2.8µM*
O=S(=O)(Nc1ccc(-c2nc3cccnc3s2)cc1)c1cc(F)ccc1F	13%	·	4%	?	?	?
CCOC(=O)CC(=O)CSc1nc2c(c(C)c1C#N)CCC2	20%	-6%	23%	11µM*	1%	6%
COc1ccc(N(C(=O)c2cccc(C)c2)S(=O)(=O)c2ccc(C)cc2)cc1	·	-4%	·	5%	·	·
C/C(=N/OC(=O)c1ccc(F)cc1)c1ccc(C)cc1	13%	-6%	1%	0.67µM*	1%	-8%
COc1ccccc1NC(=O)c1ccc(NC(=O)c2cc3c(s2)CCC3)cc1	-16%	-33%	-8%	8%	-14%	-10%
COC(=O)c1ccc(NC(=S)Nc2ccccc2)cc1	-4%	-40%	16%	?	?	16%
O=C(c1cccc(F)c1)N1CCC2(CC1)CCN(C(c1ccccc1)c1ccccc1)CC2	·	-23%	·	·	·	·
COc1ccccc1C=NNC(=O)c1ccccc1OCCOc1ccccc1	-2%	·	·	·	-6%	·
SMILES	p53 reactivation	SMN2 splice up	NPC1 prom act	FLuc modulator	ELG1 genotox	Rab9 prom act
Cc1ccc(-n2ncc3c(N4CCCCC4)ncnc32)cc1Cl	·	·	·	0.13µM*	·	·
O=C(Nc1ccc2[nH]ccc2c1)c1ccc(F)cc1	6%	·	0.4µM*	1.5µM*	?	0.5µM*
COC(=O)N1CCC2(CC1)CCN(c1ccncc1)CC2	·	-25%	·	·	·	·
Cc1ccc(/C=C(\C#N)c2nc3ccccc3[nH]2)s1	?	?	0.79µM*	4.8µM*	?	0.35µM*
CCn1ccc2cc(S(=O)(=O)N3CCCN(C(=O)NCCOC)CC3)ccc21	·	·	·	-2%	·	·
COc1ccc(-c2cn(Cc3ccc(C(N)=O)cc3)c(-c3ccncc3)n2)cc1	?	·	3.2µM*	2.4µM*	?	2.5µM*
CCc1ccccc1NS(=O)(=O)c1cc2c(cc1C)n(C)c(=O)c(=O)n2C	8%	·	-1%	-1%	1%	-1%
Cc1ccc(Nc2c(-c3ccc(N4CCOCC4)cc3)nc3ncccn23)cc1	-3%	9%	-2%	?	-2%	-3%
CCOc1ccc(NC(C(=O)Nc2cccc(C(C)=O)c2)c2ccccc2)cc1 (centres undefined)	6%	9%	1%	2%	-1%	0%
COc1cc(NC(=O)/C=C/c2ccccc2)c(C(=O)O)cc1OC	8%	·	4%	6µM*	15%	7%
Cc1cn(-c2ccc(Br)cc2)[nH]c1=O	20%	21%	27%	?	18µM*	18%
COc1ccc(NC(=O)c2cccc(OS(=O)(=O)N(C)C)c2)cc1	-4%	11µM*	1.6µM*	6µM*	9%	2µM*
Cc1ccc(C(=O)NC(=S)NCC2CCCO2)cc1 (centres undefined)	26%	14µM*	2.8µM*	17µM*	?	?
CCc1nnc(NC(=O)CSc2ncc(-c3ccccc3)n2C)s1	28%	-19%	7%	?	18µM*	29%
COCCn1c(C)cc(C(=O)CN2C(=O)NC3(CCCCCCC3)C2=O)c1C	?	?	3.2µM*	15µM*	?	4µM*
N/C(=N\c1nc2ccccc2o1)NC(=O)c1ccccc1NC(=O)c1ccccc1	17%	25%	9%	2%	6%	3%
Cn1ncc(Cl)c1C(=O)Nc1sc2c(c1C(N)=O)CCC2	-2%	19%	1%	-1%	0%	-2%
CSc1ccccc1C(=O)OCC(=O)N1CCCCCC1	21%	·	·	·	?	·
CCOC(=O)N1N=C(c2ccc(OC)cc2)CC1(O)C(F)(F)F (centres undefined)	5%	·	1.1µM*	3.4µM*	?	0.89µM*
CCc1nc2ccccc2n1CCCCOc1ccccc1C	·	-28%	·	?	·	·
COc1ccc(CCNS(=O)(=O)CCNC(=O)c2ccc3c(c2)OCO3)cc1	1%	·	-1%	1%	3%	0%
O=C(N=Nc1c(O)[nH]c2ccccc12)c1cccs1	?	11µM*	?	2.1µM*	12%	2.5µM*

Screening data as filed in PubChem BioAssay.
